KB-3-1 tox = kills parental KB-3-1 adenocarcinoma cells. 1.4% of 400,000 active. KB-3-1 viability, CellTiter-Glo ATP luminescence, 72 h. Potency, µM (highest dose often 46.1 µM), hits mostly cytotoxic; note: nearly all actives have a fitted effect of over 60% in size
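Cytotoxicity measured as CellTiter-Glo luminescence after 72 h at 37 C. Compound titrations were pinned onto drug-naive KB-3-1 parental adenocarcinoma cells grown in DMEM with 10% FBS, and normalized data fitted to concentration-response curves.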
MCF10A rerep = DNA re-replication induction in MCF 10a cells; MCF 10A DNA re-replication, Hoechst nuclear intensity, 48 h; 2.9% of 350,000 active; Potency, µM (series often up to 46.1 µM), most hits filed as activators; AID 624296; note: nearly all actives have a fitted effect of over 50% in size
KCNH2 3.1 block = blocks the human KCNH2 3.1 channel isoform. AID 720553. 0.95% of 340,000 active. activity change, % (tested at about 1.8 µM). U2OS KCNH2 3.1, thallium flux FluxOr; stronger effect = lower value;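 active = maximum activity change below -70%; inconclusive = maximum activity change from -70% to -50%; inactive = maximum activity change above -50%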;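 note: thallium influx rate constant from kinetic fluorescence after stimulation buffer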
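We transduce U2OS cells with the mutant 3.1 virus, culture them overnight, load FluxOr with Red40 quencher for 45 min, then add stimulation buffer and read kinetically for 2 min to derive a normalized rate constant.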
hERG WT inh = blocks the wildtype human KCNH2 potassium channel. activity change, % at 1.84 µM. U2OS, BacMam KCNH2, thallium flux FluxOr; stronger effect = lower value. 0.37% of 340,000 active. Q12809;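 active = maximum activity change below -70%; inconclusive = maximum activity change between -70% and -50%; inactive = maximum activity change above -50%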
Target sequence (Q12809 whole entry, looked up): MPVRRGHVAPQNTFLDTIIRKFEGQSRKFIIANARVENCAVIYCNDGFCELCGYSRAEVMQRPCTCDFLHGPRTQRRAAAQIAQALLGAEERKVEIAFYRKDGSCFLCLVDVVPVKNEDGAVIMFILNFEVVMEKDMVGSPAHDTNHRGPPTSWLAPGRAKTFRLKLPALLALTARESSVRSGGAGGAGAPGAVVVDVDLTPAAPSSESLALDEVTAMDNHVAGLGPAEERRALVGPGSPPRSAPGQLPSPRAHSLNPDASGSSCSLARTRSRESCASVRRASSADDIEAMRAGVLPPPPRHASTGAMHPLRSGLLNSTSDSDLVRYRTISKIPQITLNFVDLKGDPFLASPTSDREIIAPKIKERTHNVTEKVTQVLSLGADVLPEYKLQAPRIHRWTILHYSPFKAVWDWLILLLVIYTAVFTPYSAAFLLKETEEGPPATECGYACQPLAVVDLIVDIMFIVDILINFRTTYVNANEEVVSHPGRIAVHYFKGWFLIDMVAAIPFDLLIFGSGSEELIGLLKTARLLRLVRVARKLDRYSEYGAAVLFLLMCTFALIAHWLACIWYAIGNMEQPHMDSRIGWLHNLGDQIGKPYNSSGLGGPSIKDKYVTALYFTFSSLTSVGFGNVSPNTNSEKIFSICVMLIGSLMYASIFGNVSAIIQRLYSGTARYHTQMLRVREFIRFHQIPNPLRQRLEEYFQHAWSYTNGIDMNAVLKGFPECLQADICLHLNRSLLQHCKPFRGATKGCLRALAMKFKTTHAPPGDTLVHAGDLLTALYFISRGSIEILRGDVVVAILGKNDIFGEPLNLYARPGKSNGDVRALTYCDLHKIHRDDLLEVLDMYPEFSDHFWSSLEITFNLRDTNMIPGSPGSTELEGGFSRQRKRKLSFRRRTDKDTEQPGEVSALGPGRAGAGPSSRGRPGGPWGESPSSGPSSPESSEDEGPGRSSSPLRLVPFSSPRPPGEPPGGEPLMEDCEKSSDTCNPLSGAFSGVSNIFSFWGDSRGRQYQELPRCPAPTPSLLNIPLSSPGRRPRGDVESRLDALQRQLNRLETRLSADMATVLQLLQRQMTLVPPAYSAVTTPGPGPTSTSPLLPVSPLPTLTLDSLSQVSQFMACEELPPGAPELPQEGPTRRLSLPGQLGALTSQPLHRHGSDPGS
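U2OS cells transduced with wild-type KCNH2 virus are loaded with FluxOr dye for 45 min, and thallium flux is measured in kinetic reads before and after stimulation buffer. Rate constants are normalized to DMSO controls.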
SW480 rerep = induces DNA re-replication in SW480 colon adenocarcinoma cells. SW480 DNA re-replication, Hoechst DNA content imaging, 48 h. Potency, µM (titrated, usually from 46.1 µM), hits mostly activators. 1.8% of 340,000 active. AID 624297; note: nearly all actives have a fitted effect of over 55% in size
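Image-based DNA-content assay: after two days of treatment, nuclei were labelled with the DNA dye Hoechst and imaged, and hits were compounds raising the count of nuclei showing high fluorescence intensity.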
KB-V1 cytotox = KB-V1 MDR subline cytotoxicity | AID 1347076 | Potency, µM (titrated, usually from 46.1 µM), actives largely listed as cytotoxic | 3.4% of 400,000 active | KB-V1 MDR cells viability, CellTiter-Glo, 72 h; note: nearly all actives have a fitted effect of over 60% in size
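Compound-treated KB-V1 multidrug-resistant cells, 72 h, 37 degrees C; viability by CellTiter-Glo. Fitted qHTS curves give the values.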
Large screens that a line does not name were inactive; ! = a repeat was not active. Sampled rows, rich in hits. Any-hit rate of the full collection: about 7.6%. Unless noted, calls come from the whole dose curve; as a rule, active = well fitted curve in the direction sought with a large enough effect; inconclusive = small, poorly fitted or top-dose-only effect, or another doubt; inactive = no such curve, though single readings can be large; an effect the other way counts as inactive or inconclusive.

COc1ccccc1NC(=S)N/N=C/c1ccc(O)cc1	KB-3-1 tox inconclusive, KB-V1 cytotox 21µM
CC(C)C[C@@H](CO)N(Cc1ccccc1)S(=O)(=O)N(Cc1ccccc1)[C@@H](CO)CC(C)C	KB-3-1 tox 23µM!, MCF10A rerep inconclusive, KB-V1 cytotox inconclusive
O=C(CC[C@H]1O[C@@H](n2ccc(=O)[nH]c2=O)[C@H](O)[C@@H]1O)N[C@@H](Cc1ccccc1)C(=O)NCC1CCCO1 (some centres not stated)	KB-V1 cytotox 7.3µM (no result: MCF10A rerep, KCNH2 3.1 block, hERG WT inh, SW480 rerep)
CC(CNC(=O)CCCn1c(=O)c2cccn2c2cccnc21)c1ccccc1 (configuration not stated)	KB-V1 cytotox inconclusive (no result: MCF10A rerep, SW480 rerep)
Cc1ccc(-n2c(C)cc(=O)cc2C)cc1[N+](=O)[O-]	none
O=C(COc1ccc(Br)cc1Cl)NC(=O)NC1CCCC1	none
Cc1ccc(NC2CCCN(C(=O)CCn3nccc3C)C2)cc1C (configuration not stated)	KB-V1 cytotox inconclusive
O=C(c1ccccc1)c1cnc(Nc2ccccc2Cl)s1	MCF10A rerep inconclusive, KB-V1 cytotox 13µM
Cn1cc(C(=O)N/N=C/c2ccc3c(c2)OCO3)c2ccccc21	KB-3-1 tox 8.2µM, MCF10A rerep inconclusive, SW480 rerep inconclusive, KB-V1 cytotox inconclusive
CS(=O)(=O)N(CC(=O)N1CCN(Cc2ccc3c(c2)OCO3)CC1)C1CCCCC1	KB-V1 cytotox 21µM
CCC(C)N(C(=O)CSc1nnc(COc2ccccc2F)n1N)C1CCS(=O)(=O)C1 (configuration not stated)	none
N#C/C(=C\c1c(N2CCCCCC2)nc2ccccn2c1=O)C(=O)NCc1ccco1	MCF10A rerep inconclusive
C=CCn1c2[n+](c3ccccc3c1=O)CCCCC2	KCNH2 3.1 block -113
Cc1nn(CCCC(=O)Nc2nccs2)c(C)c1[N+](=O)[O-]	none
CC(C)Cn1c(N)c(C(=O)NCCN2CCOCC2)c2nc3ccccc3nc21	KB-V1 cytotox 23.1µM
CCc1nnc(NC(=O)CSc2nnc(Cc3cc(=O)[nH]c(=O)[nH]3)n2-c2cccc(OC)c2)s1	none
CN(C)CCCn1c(N)c(C#N)c2nc3ccccc3nc21	MCF10A rerep 18µM, SW480 rerep 18µM
Nn1c(-c2ccccn2)nnc1-c1ccccn1	none
CCCC(C)C(=O)Nc1ncc(S(=O)(=O)c2ccc([N+](=O)[O-])cc2)s1 (configuration not stated)	KB-3-1 tox inconclusive, MCF10A rerep inconclusive, KCNH2 3.1 block -106, hERG WT inh -102, KB-V1 cytotox inconclusive
O=C(COC(=O)c1ccccc1)NC1CCCCCC1	none
COc1cccc(CC(=O)Nc2nc(-c3ccc(F)c(F)c3)cs2)c1	KCNH2 3.1 block -94
CCOc1ccccc1CNC(=O)c1cccn1-c1nnc(N2CCCC2)s1	none (no result: MCF10A rerep, KCNH2 3.1 block, hERG WT inh, SW480 rerep)
COc1ccc(C(=O)Nc2cccc(S(=O)(=O)NC3=NCCC3)c2)cc1OC	none
COc1cc(C(=O)Nc2nc(-c3ccc(F)cc3)cs2)ccc1OCC(=O)N1CCOCC1	MCF10A rerep 23µM
COc1ccc2nc(NC(=O)C3CC(=O)N(c4ccc5c(c4)OCCO5)C3)sc2c1 (configuration not stated)	none
O=C(CSc1cccc[n+]1[O-])N1CCCCCC1	none
CCN(CC)CCC(=O)N1c2ccccc2Sc2ccc(NC(=O)OC)cc21	MCF10A rerep 23µM, SW480 rerep inconclusive
Cc1cc(C)nc(N2N=C(C(F)(F)F)CC2=O)n1	none
S=c1[nH]nc(Cn2nnc3ccccc32)n1-c1ccccc1	none
CCCN(C(=O)/C=C/c1ccc(S(=O)(=O)N(CC)CC)cc1)C1CCS(=O)(=O)C1 (configuration not stated)	KB-V1 cytotox 23µM
O=C(COC(=O)c1ccc2ncsc2c1)NC(=O)C1CCCCC1	none (no result: MCF10A rerep, KCNH2 3.1 block, hERG WT inh, SW480 rerep)
C=C(C)c1cccc(C(C)(C)NC(=O)Nc2cc(C)ccc2OC)c1	KB-V1 cytotox 8.2µM
Cc1ccc(C(C(=O)NC2CCCC2)N(C(=O)CCC(=O)Nc2cc(C)on2)c2ccccc2)cc1 (configuration not stated)	none
CCOC(=O)N1CCN(C(=O)C(CC)c2ccccc2)CC1 (configuration not stated)	KB-V1 cytotox 11.6µM
O=C(CSc1ncn(-c2ccccc2)n1)Nc1nc2ccccc2s1	MCF10A rerep inconclusive, KB-V1 cytotox 18µM
FC(F)(F)c1cccc(-c2nnn3c2nc(NC2CCCCC2)c2ccccc23)c1	none (no result: MCF10A rerep, KCNH2 3.1 block, hERG WT inh, SW480 rerep)
O=C(O)CN1C(=O)SC(Nc2ccc(Cl)cc2)C1=O (configuration not stated)	none
CCCCCn1cnc2sc(CC)cc2c1=O	KB-V1 cytotox 14.6µM
C[C@@H]1CC=C[C@H]2[C@H]1C(=O)N(Cc1ccccc1)[C@H]2c1ccc(-c2ccoc2)cc1F	MCF10A rerep 18.4µM (no result: KCNH2 3.1 block, hERG WT inh)
Cc1cc(NC(=O)COc2cccnc2[N+](=O)[O-])no1	none
Cc1ccccc1-c1cc(C(=O)Nc2sc(C(=O)OC(C)C)c(C)c2C#N)c2ccccc2n1	KB-3-1 tox 5.2µM, MCF10A rerep inconclusive, SW480 rerep inconclusive, KB-V1 cytotox 8.2µM
O=C(/C=C/c1ccco1)NC(=S)Nc1nc(-c2ccc(Cl)cc2)cs1	KB-3-1 tox inconclusive, MCF10A rerep 21µM, KB-V1 cytotox inconclusive
COc1cc2c(NC3CCN(C)CC3)nc(N3CCCCC3)nc2cc1OCCCN(C)C	KB-3-1 tox inconclusive (no result: MCF10A rerep, KCNH2 3.1 block, hERG WT inh, SW480 rerep)
O=C(c1ccc2c(c1)OCO2)N1CCC2(CC1)Oc1ccc(Cl)cc1C(=O)C21CC(c2ccccc2)=NO1 (configuration not stated)	none
Cc1nc2nc(SCC(=O)NCCCN3CCCC3)nn2c(C)c1Cc1ccccc1Cl	none
Cn1c(CSCc2ccc(F)cc2)nnc1SCC(=O)N1CCN(c2ccccc2)CC1	KB-3-1 tox inconclusive, KB-V1 cytotox 16µM
COc1ccccc1OCC(=O)NC1CCCCCCC1	KB-3-1 tox inconclusive, KB-V1 cytotox 21µM
Cc1cc(C)c2c(N)c(-c3nnc(SCc4ccc(Cl)cc4)n3C)sc2n1	none
Cc1cc(C)n(-c2nc(NC(C)(C)C)nc(NC(C)(C)C)n2)n1	none
CCOCCCNC(=O)c1c(N)n(-c2ccc3c(c2)OCO3)c2nc3ccccc3nc12	MCF10A rerep 23.1µM, SW480 rerep 9.2µM

Screens as filed in PubChem.
